Experimental data from PubChem BioAssay (NCI).
This is part of a sample that, as a whole, favours compounds with a hit. Of some 83,000 tested, about 20% had one in any assay.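 Single-dose data. Exposure time 48 hours. Values below 10 considered active.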 A number with no mark means an inactive call. Activity calls are given as the source filed them.

How the values were obtained:
Assay in all cases: NCI-60 one-dose screen, 48 h (100 = growth as untreated, 0 = no growth, -100 = all killed)
Conditions in all cases: 10 µM unless noted
[1] = system: MDA-MB-435 melanoma
[2] = system: SW-620 colon
[3] = system: MCF7 breast
[4] = system: HCT-116 colon
[5] = system: HCC-2998 colon
[6] = system: KM12 colon
[7] = system: BT-549 breast

SMILES	growth [1]	growth [2]	growth [3]	growth [4]	growth [5]	growth [6]	growth [7]
COc1ccc(/C=c2\c(=O)n(-c3ccccc3)c3nn4c(n23)=NNC42CCCCC2)cc1	110%	103%	96.6%	95.8%	107%	102%	–
C[C@@H](C[C@H](CC1CC1)c1ccccc1)c1ccc2ccccc2c1	102%	93.6%	108%	98.6%	101%	103%	106%
O=[N+]([O-])c1cccc(N=C(Nc2cccc([N+](=O)[O-])c2)c2ccccc2)c1	78.4%	101%	68.9%	58.1%	93.2%	84.2%	82%
CCOP(=O)(O)OP(=O)(O)OCC	110%	103%	94.1%	106%	104%	103%	–
COc1cc(C2CC(c3ccc(Cl)cc3)=NN2C=O)ccc1OS(=O)(=O)c1ccc(C)cc1 (stereo unspecified)	90.2%	87.2%	78.9%	81.1%	104%	93.4%	83.2%
O=C(NNC(=S)Nc1ccccc1)c1ccc(Nc2ncnc3c2cnn3-c2cccc(Br)c2)cc1	105%	104%	103%	98.9%	104%	107%	104%
Nc1n[nH]c2ccc([C@@H]3Nc4c(F)cc5[nH]ncc5c4[C@H]4C5CCC(C5)[C@@H]34)cc12 (stereo partly specified)	-11.5% (active)	21.8%	18.5%	–	28.1%	10.4%	27%
COc1c(B(O)O)cccc1-c1nc2c(F)cc3n[nH]c(C)c3c2c2c1CCCC2	21.2%	15.3%	15%	10.5%	51.7%	20.5%	–
Fc1cnccc1-c1nc2ccc3[nH]ncc3c2c2c1CCCC2	10.4%	14.6%	34.7%	7.21% (active)	37.5%	18.4%	16.1%
COc1cc(C2Nc3ccccc3S2)cc(CN2CCOCC2)c1O (stereo unspecified)	0.594% (active)	50.7%	50.6%	53.2%	86.4%	55.4%	84.9%
COc1ccc(/C=C(/C(=O)N2CCN(c3ccccc3)CC2)c2cc(OC)c(OC)c(OC)c2)cc1N	-48.7% (active)	25.9%	19.9%	9.1% (active)	25.3%	14.4%	9.88% (active)
Cn1nc(C(F)(F)F)cc1-c1c[nH]c(OCc2ccc(Cl)cc2)c(-c2ccc(Cl)c(C(F)(F)F)c2)c1=O	1.96% (active)	12.6%	1.28% (active)	4.49% (active)	13.3%	8.85% (active)	2.51% (active)
C#CC[C@@H]1C[C@]2(C)[C@H]3CC[C@@H]4[C@H]5C(C(=C)C)CC[C@]5(C(=O)NCCCCCCCCN)CC[C@@]4(C)[C@]3(C)CC[C@H]2C(C)(C)[C@H]1OC(C)=O (stereo partly specified)	76.5%	-2.59% (active)	-18.9% (active)	-88.5% (active)	91.1%	61.9%	97.5%
O=C1Cc2c([nH]c3ccc([N+](=O)[O-])cc23)-c2ccccc2N1	16.2%	-3.84% (active)	8.43% (active)	4.3% (active)	-34.5% (active)	4.23% (active)	5.54% (active)
CC1CN(CCCOC(=O)Nc2ccc(Cl)cc2)CCN1C(C)(C)C (stereo unspecified)	102%	110%	99%	100%	101%	106%	101%
O=C(/C=C/c1cc([N+](=O)[O-])ccc1Cl)c1ccccc1	86%	6.41% (active)	20.6%	-100% (active)	103%	5.35% (active)	86.3%
COc1cc2c(cc1OC)C(=O)OC2	103%	104%	105%	–	118%	113%	118%
CC(=O)O[C@H]1[C@H](CC#CC#CC[C@@H]2C[C@]3(C)[C@H]4CC=C5[C@H]6[C@@H](C)[C@H](C)CC[C@]6(C(=O)NCCCCCCCCN)CC[C@@]5(C)[C@]4(C)CC[C@H]3C(C)(C)[C@H]2OC(C)=O)C[C@]2(C)[C@H]3CC=C4[C@H]5[C@@H](C)[C@H](C)CC[C@]5(C(=O)NCCCCCCCCN)CC[C@@]4(C)[C@]3(C)CC[C@H]2C1(C)C	110%	97.8%	105%	97.7%	100%	89.2%	112%
CN1CCN(Cc2ccc(NC(=O)c3cncc(C#Cc4ncc5cnccn45)c3)cc2C(F)(F)F)CC1	39.3%	22%	36%	–	43.1%	13.2%	63.7%
CNC(=O)c1cc(Oc2ccc(NC(=O)c3nc(S(C)(=O)=O)n(C)c3-c3ccc(F)cc3)cc2)ccn1	79.4%	72.1%	79%	64.2%	93.8%	21.9%	80.6%
NC(N)=N/N=C\c1cccc(OCc2ccccc2)c1	35.1%	36%	47.2%	41.9%	4.51% (active)	68.3%	94.1%
